Compounds with a hit are over-represented: about 3.8% of the library has one in this group of screens.
FGF22 binding = binders of human FGF22 protein, primary screen, FGF22 synaptogenesis inhibitor project, biophysical, thermal shift, single point | recombinant FGF22 thermal shift, SYPRO orange fluorescence; percent of sucrose octasulfate shift, DMSO zero | activity (Tm shift, normalised), % at 9.99 µM | AID 651658, 2012 | Fibroblast growth factor 22 (Homo sapiens), Q9HCT0 | 340,000 compounds, 1.5% hits;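 active = mean Tm shift, scaled 0 neutral to 100 positive control, at about 1.3% or above, every replicate too, limit read from the data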
Target sequence (Q9HCT0 whole entry, looked up): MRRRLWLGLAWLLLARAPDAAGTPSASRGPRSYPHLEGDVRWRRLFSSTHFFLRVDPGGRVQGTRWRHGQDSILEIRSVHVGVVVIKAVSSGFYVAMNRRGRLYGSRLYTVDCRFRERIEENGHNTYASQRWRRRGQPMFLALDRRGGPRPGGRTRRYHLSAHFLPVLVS
ADAM17 inh = ADAM17 inhibitors, primary screen, biochemical, QFRET; Disintegrin and metalloproteinase domain-containing protein 17 (Homo sapiens), P78536; recombinant ADAM17, EDANS/DABCYL FRET peptide cleavage; inhibition, % at 6.95 µM; 370,000 compounds, 0.83% hits;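 active = inhibition above the mean of compounds lying between control limits plus 3 SD, set per campaign, cut at about 8.5% in these data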;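 also: 0% = DMSO-only wells as the low control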
ADAM10 inh = human ADAM10 inhibitors, primary screen, biochemical, QFRET, HTS; inhibition, % at 7 µM; AID 720582, 2013; recombinant ADAM10, EDANS/DABCYL FRET peptide cleavage, 3 h; 370,000 compounds, 0.62% hits;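 active = inhibition above a per-campaign cutoff equal to the mean of compounds falling between control-based bounds plus 3 SD, cut at about 20% in these data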;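 also: 0% = DMSO wells while the 100% control is not disclosed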
KLK7 zymogen act = proKLK7 zymogen activators, primary screen, biochemical, fluorescence intensity; Kallikrein-7 (Homo sapiens), P49862; purified proKLK7, EDANS-DABCYL substrate fluorescence; 100% is mature enzyme control, 0% vehicle; activation, % at 7 µM; 370,000 compounds, 0.9% hits; AID 652039, 2013;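 active = activation above the mean of all tested compounds plus 3 SD, computed per campaign excluding outliers beyond control limits, cut at about 13% in these data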
Ecoli rRNA inh = reduced GFP signal of wild-type E. coli, primary screen, bacterial rRNA inhibitor project, GFP/RFP fluorescence, OD600, single point; E. coli WT GFP vs humanized-ribosome RFP mutants, 24 h; hits give low values; DMSO median 0, no signal -100; GFP signal change (wild-type ribosome), % (no concentration beside the values); 350,000 compounds, 1.6% hits;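 active = significant combined selectivity score with lowered wild-type GFP, culture density cut under 30%, mutant RFP and density less affected; inactive = any of these conditions unmet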
Active calls of the source: *; i = inactive; x = no result given.

SMILES	FGF22 binding	ADAM17 inh	ADAM10 inh	KLK7 zymogen act	Ecoli rRNA inh
Cc1noc(C)c1S(=O)(=O)N(C)C[C@H]1OCCCC[C@H](C)Oc2ccc(NS(=O)(=O)c3ccccc3)cc2C(=O)N([C@H](C)CO)C[C@H]1C	0	x	x	x	1
COc1ccc(-c2cc(=O)c3c(O)c(OC)c(OC)c(OC)c3o2)cc1	0	-3	-4	0	18
CS(=O)(=O)c1ccc(Cl)c(NC(=O)COC(=O)CNC(=O)c2ccccc2)c1	44*	3	5	0	5
CCOC(=O)c1cc(-c2ccc3c(c2)OCCO3)n[nH]1	0	0	-2	1	-32*
CCCCN(CC)CCNC(=O)c1cc2cc3ccc(Cl)cc3nc2o1	0	-61	-181	4	-5
COc1ccc(-c2ccc(C3[C@H]4CNC[C@@H]3N4S(=O)(=O)c3ccc(OC)cc3)cc2)cc1 (some centres undefined)	x	x	x	x	-6
CC(C)N(C(=O)Nc1ccc2nsnc2c1)C(C)C	0	-16	-56	1	-16*
O=C1N=C(N2CCCC2C(=O)O)S/C1=C\c1ccco1 (centres undefined)	43*	0	-2	-1	24
O=[N+]([O-])c1c(Nc2ccc(O)cc2)cc(N2CCOCC2)c2nonc12	44*	-2	-2	-1	0
OCC1CCCN(Cc2cn(Cc3ccccc3)nc2-c2cc3ccccc3o2)C1 (centres undefined)	43*	-1	0	0	5
COc1cccc(CN2CCN(C(=O)Nc3ccc([N+](=O)[O-])cc3)CC2)c1	43*	0	-5	0	-13
COc1ccc(C(=O)NC(C(=O)NCC(=O)Nc2c(C)cccc2C)C(C)C)cc1 (centres undefined)	44*	5	2	0	-2
COc1ccccc1/C=C/C(=O)OCCCN(C)C	44*	-33	-129	3	x
CCN(CC)CCNS(=O)(=O)c1ccc(Cl)cc1	x	-1	-19	1	x
Cc1noc(C)c1C(c1ccccc1)c1ccccc1	0	x	x	x	-47*
Cc1[nH]c2ccccc2c1/C=N/Nc1nncn1N	-1	2	16	0	-30*
CCc1ccc(-c2cc(C(=O)NCc3ccccn3)c3ccccc3n2)cc1	x	-177	i	-1	x
Cc1ccccc1-c1ccc([C@H]2[C@@H](CO)N3CCCCN(S(=O)(=O)c4cn(C)cn4)C[C@H]23)cc1	0	x	x	x	-2
NS(=O)(=O)c1ccc(NCc2cnc3ccccc3c2)cc1	0	6	-5	0	0
COC(=O)[C@]12CCCCC=C1N(Cc1ccccc1)C(=O)[C@H](CC(=O)N1CCCC1)C2	0	-3	-9	0	-2
COC(=O)[C@]12C[C@H](CC(=O)NCc3cccc4ccccc34)C(=O)N(Cc3cccc4ccccc34)C1=C[C@H](C(C)C)O[C@@H]2C1CC1	x	7	13	-1	x
N#C/C(=N\Nc1cccc(F)c1)C(=O)C1CC1	0	0	6	0	-25*
O=C(Nc1ccc(Cl)cc1)N1C[C@H]2[C@@H](c3ccccc31)[C@H](CO)N2C(=O)c1ccccn1	0	x	x	x	-19*
COc1ccc(-n2c(SCC(=O)Nc3cc(C)c(NC(=O)c4ccccc4)cc3OC)nnc2-c2cccnc2)cc1	x	-1	0	0	x
Cc1ccccc1C(=O)NNC(=S)NC(=O)c1cccnc1	43*	3	4	0	-24
CC(OC(=O)c1oc2ccccc2c1COc1ccccc1)C(=O)NC(N)=O (centres undefined)	43*	5	7	1	11
Cn1c(SCc2ccccc2)nc(N)c(N=O)c1=O	0	-8	-11	1	-20*
